Measured values published in PubChem BioAssay (NCATS).
Inconclusive results are not listed. The source made the active and inactive calls. Calls follow the shape of the dose curve; as a rule, active = well fitted cell-killing curve with a large enough effect; inconclusive = small, poorly fitted or top-dose-only effect, or effect the other way; inactive = flat fitted curve, though single readings scatter.

Legend:
Assay in all cases: Primary qHTS to identify gynecologic anti-cancer compounds using libraries of approved drugs and bioactive compounds (AID 1345084); also: nearly all actives have a fitted effect of over 55% in size
Conditions in all cases: Gynecologic cancer cell panel viability, ATPlite luminescence, 48 h; series mostly up to 57.5 µM
C33A = test system: C33A
Method in brief: (§1)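 Cell viability after 48 h drug treatment, ATPlite luminescence readout; five doses.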

CAOV3 = test system: CAOV3
Method in brief: as §1

CASKI = test system: CASKI
Method in brief: as §1
% is scaled to controls: 0 for no effect and ±100 for the full control effect.

CCOc1ccc(C(Nc2ccccn2)c2ccc3ccc(C)nc3c2O)cc1C (stereo not drawn)
inactive: Potency (C33A) | Potency (CAOV3) | Potency (CASKI)

C=CC1C(O[C@@H]2O[C@H](CO)[C@@H](O)[C@H](O)[C@H]2O)OC=C(C(=O)OC)C1CC(=O)O (stereo partly drawn)
inactive: Potency (C33A) | Potency (CAOV3) | Potency (CASKI)

CCc1cc2c(=O)c(-c3nc4ccccc4s3)coc2c(CN2CCCCC2)c1O
inactive: Potency (C33A) | Potency (CAOV3) | Potency (CASKI)

CC1=CC(=O)CC(C)(C)C1(O)CCC(C)O (stereo not drawn)
inactive: Potency (C33A) | Potency (CAOV3) | Potency (CASKI)

CC1(C)C[C@H]2C3=CCC4[C@@]5(C)CC[C@H](O[C@H]6O[C@H](C(=O)O)[C@@H](O)[C@H](O)[C@H]6O[C@H]6O[C@H](CO)[C@@H](O)[C@H](O)[C@H]6O[C@@H]6O[C@H](CO)[C@@H](O)[C@H](O)[C@H]6O)[C@](C)(CO)C5CC[C@@]4(C)[C@]3(C)CC[C@@]2(C)[C@H](O[C@@H]2OC[C@H](O)[C@H](OC3O[C@H](CO)[C@@H](O)[C@H](O)[C@H]3O)[C@H]2O)[C@@H]1O (stereo partly drawn)
inactive: activity change, negative = cytotoxicity (C33A) 3.46% [at 6.55 µM] | activity change, negative = cytotoxicity (CAOV3) 18.6% [at 6.55 µM] | activity change, negative = cytotoxicity (CASKI) -2.3% [at 6.55 µM]

CC1OC(OC2C(CO)OC(OCC3OC(OC(=O)C45CCC(C)(C)CC4C4=CCC6C7(C)CCC(OC8OC(C(=O)O)C(O)C(OC9OC(CO)C(O)C(O)C9O)C8O)C(C)(C)C7CCC6(C)C4(C)CC5)C(O)C(O)C3O)C(O)C2O)C(O)C(O)C1O (stereo not drawn)
inactive: activity change, negative = cytotoxicity (C33A) 4.48% [at 6.55 µM] | activity change, negative = cytotoxicity (CAOV3) -1.08% [at 6.55 µM] | activity change, negative = cytotoxicity (CASKI) 0.241% [at 6.55 µM]
